# Test results as given in PubChem BioAssay.
# Activity calls are given as the source filed them.
# Key:
# [1] = test system: PRMT1 (protein arginine N-methyltransferase 1); experiment: small molecules binding arginine methyltransferase PRMT1 – biochemical, small-molecule microarray, 635 nm fluorescence, primary screen (AID 1088); conditions: higher = more signal;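 note: binding of Prmt1 protein to compounds spotted on small-molecule microarray slides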
# [2] = growth effects on S. cerevisiae YJM789 – YJM789 clinical isolate, OD600, 24 h, basal, primary screen (AID 1089); conditions: higher = more signal, called active from +8 up or from −8 down;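 note: growth of clinical yeast isolate S. cerevisiae YJM 789 seeded 1000 cells per well; test concentration not given here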
# [3] = S. pombe growth modifiers, basal conditions – strain 972, OD600, 24 h, no modulator, primary screen (AID 1090);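 note: basal condition with compound alone and no growth modifier present; test concentration not given here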; conditions: S. pombe 972 growth, higher = more signal, called active from +8 up or from −8 down
# [4] = budding yeast growth modifiers under rapamycin – strain BY4716, OD600, 96 h, primary screen (AID 1091); note: test concentration not given here; conditions: S. cerevisiae BY4716 + rapamycin, higher = more signal, called active from +8 up or from −8 down
# [5] = target: Torsin-1A-interacting protein 2 (Homo sapiens) (UniProt Q8NFQ8); experiment: small molecules binding lysate-expressed LULL1 – cell lysate, human LULL1 lysate, 635/667 nm fluorescence, primary screen (AID 1092); conditions: small-molecule microarray, hLULL1 lysate binding, 635 nm fluorescence; higher = more signal;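 note: probe is lysate of COS7 cells overexpressing human LULL1; score merges per-feature 667 nm fluorescence with signal-to-noise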
# [6] = optical density change of DRC41 E. coli – strain DRC41, OD650, 24 h, E. coli filamentation project, primary screen (AID 1093);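 note: MC1000 strain lacking acrAB efflux and sulA so SOS filamentation is blocked; test concentration not given here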; conditions: E. coli DRC41 growth, higher = more signal, called active from +8 up or from −8 down
# [7] = probe aLefty2 binding to arrayed compounds – biochemical, biotinylated probe, 635/667 nm fluorescence, primary screen (AID 1094); conditions: small-molecule microarray, higher = more signal;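 note: score merges spot fluorescence near 667 nm with spot signal-to-noise ratio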
# [8] = test system: Noggin (protein binding on small-molecule microarray); experiment: small molecules binding Noggin protein – biochemical, 635/667 nm fluorescence, primary screen (AID 1095); conditions: 635 nm fluorescence, higher = more signal;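 note: score merges 667 nm feature fluorescence with signal to noise over triplicate slides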
# [9] = target: Neurogenic locus notch homolog protein 3 (Homo sapiens) (UniProt Q9UM47); experiment: small molecules binding NOTCH3 protein – biochemical, 635/667 nm fluorescence, primary screen (AID 1096); conditions: small-molecule microarray, 635 nm fluorescence, higher = more signal
# [10] = probe aEGFR binding to arrayed compounds – biochemical, biotinylated probe, 635/667 nm fluorescence, primary screen (AID 1097); conditions: small-molecule microarray, higher = more signal;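 note: probe is a biotinylated anti-EGFR antibody binding compounds printed on slides; score combines fluorescence near 667 nm and signal to noise of each spot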
# Torsin-1A-interacting protein 2 (Homo sapiens), sequence (Q8NFQ8 whole entry, looked up): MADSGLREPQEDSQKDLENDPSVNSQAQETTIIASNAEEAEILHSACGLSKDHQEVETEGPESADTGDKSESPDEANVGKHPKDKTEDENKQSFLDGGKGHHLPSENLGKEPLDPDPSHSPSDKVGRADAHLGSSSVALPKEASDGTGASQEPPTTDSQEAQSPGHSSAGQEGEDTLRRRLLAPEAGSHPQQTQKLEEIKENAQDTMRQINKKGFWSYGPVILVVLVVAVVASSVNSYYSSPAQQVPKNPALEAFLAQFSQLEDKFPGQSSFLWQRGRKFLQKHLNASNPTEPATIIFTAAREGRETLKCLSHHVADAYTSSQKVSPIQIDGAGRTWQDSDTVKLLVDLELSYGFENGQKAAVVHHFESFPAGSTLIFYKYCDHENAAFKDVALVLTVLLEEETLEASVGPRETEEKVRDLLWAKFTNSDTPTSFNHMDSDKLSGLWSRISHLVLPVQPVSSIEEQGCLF
# Neurogenic locus notch homolog protein 3 (Homo sapiens), sequence (Q9UM47 whole entry, looked up): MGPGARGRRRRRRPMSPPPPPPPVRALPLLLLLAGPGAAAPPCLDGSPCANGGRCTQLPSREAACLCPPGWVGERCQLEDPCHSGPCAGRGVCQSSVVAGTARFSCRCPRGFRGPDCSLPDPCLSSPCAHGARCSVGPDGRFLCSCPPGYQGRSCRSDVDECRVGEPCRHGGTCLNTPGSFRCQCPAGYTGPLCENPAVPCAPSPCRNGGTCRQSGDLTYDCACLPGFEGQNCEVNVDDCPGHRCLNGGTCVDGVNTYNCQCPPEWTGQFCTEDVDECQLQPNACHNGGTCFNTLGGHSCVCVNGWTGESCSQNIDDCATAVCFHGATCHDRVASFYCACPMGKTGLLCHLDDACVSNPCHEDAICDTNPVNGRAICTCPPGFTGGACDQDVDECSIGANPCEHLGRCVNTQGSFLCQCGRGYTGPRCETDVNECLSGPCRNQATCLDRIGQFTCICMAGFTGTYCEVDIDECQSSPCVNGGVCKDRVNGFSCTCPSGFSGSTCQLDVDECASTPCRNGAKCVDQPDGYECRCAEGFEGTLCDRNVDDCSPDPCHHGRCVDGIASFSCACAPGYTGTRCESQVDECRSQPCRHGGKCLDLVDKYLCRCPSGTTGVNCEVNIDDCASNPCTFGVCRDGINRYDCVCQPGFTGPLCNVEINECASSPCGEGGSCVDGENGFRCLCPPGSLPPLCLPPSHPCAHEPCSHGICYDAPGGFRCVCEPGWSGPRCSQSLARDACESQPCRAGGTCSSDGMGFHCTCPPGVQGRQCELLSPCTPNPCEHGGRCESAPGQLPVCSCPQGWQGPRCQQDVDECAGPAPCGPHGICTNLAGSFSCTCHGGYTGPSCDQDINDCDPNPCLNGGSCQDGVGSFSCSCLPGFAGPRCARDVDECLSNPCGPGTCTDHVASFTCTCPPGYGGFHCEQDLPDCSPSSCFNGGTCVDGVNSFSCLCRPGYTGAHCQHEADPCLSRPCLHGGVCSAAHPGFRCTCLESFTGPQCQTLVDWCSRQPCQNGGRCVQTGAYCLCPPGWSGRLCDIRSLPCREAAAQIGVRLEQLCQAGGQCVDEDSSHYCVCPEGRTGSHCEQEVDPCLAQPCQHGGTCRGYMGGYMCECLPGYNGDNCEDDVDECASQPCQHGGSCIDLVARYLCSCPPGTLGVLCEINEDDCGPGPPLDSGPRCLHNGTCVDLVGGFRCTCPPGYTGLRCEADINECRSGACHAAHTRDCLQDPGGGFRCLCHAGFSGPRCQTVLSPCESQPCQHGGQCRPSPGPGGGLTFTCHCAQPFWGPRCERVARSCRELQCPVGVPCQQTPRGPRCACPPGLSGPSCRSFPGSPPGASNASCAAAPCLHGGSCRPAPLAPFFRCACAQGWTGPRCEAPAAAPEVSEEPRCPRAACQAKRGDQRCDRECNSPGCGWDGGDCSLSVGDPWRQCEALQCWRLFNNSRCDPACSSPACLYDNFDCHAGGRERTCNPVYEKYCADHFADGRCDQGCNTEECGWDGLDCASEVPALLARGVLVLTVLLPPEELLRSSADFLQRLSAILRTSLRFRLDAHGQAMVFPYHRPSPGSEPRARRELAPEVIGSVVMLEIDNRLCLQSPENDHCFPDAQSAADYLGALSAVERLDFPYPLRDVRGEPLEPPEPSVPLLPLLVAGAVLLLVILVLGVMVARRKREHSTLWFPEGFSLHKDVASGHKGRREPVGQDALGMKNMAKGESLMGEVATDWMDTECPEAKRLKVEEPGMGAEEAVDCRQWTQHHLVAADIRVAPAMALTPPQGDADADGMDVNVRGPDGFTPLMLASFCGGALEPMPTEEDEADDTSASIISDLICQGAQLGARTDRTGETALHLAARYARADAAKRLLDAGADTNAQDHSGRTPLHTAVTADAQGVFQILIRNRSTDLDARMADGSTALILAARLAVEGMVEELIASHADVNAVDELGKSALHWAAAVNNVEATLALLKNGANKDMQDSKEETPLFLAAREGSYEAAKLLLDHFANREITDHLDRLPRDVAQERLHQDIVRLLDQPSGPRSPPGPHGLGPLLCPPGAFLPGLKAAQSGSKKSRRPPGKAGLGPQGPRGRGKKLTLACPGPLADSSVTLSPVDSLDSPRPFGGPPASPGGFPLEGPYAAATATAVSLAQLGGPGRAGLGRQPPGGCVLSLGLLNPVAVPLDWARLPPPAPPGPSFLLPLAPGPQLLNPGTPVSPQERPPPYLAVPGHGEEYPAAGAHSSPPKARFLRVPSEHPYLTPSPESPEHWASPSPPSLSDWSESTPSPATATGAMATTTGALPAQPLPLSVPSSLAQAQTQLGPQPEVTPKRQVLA
Compound,composite z-score [1],z-score [2],z-score [3],z-score [4],composite z-score [5],z-score [6],composite z-score [7],composite z-score [8],composite z-score [9],composite z-score [10]
[N-]=[N+]=Nc1ccccc1C[C@]1(C(=O)NCc2ccccc2)N=C(c2ccc(OCCCO)cc2)O[C@H]1c1ccccc1N=[N+]=[N-],1.52,0.422 (inactive),1.63 (inactive),4.87 (inactive),2.53,0.362 (inactive),0.292,0.358,1.04,-0.067
COCCOC(=O)N1C(=O)[C@@]2(c3cc(C#CC4=CCCCC4)ccc31)[C@H](C(N)=O)[C@H]1C(=O)O[C@H](c3ccccc3)[C@H](c3ccccc3)N1[C@@H]2c1ccc(O)cc1,1.55,-1.59 (inactive),-0.638 (inactive),0.0591 (inactive),3.06,0.573 (inactive),0.725,0.735,1.13,0.0038
C#CCN1[C@H](/C=C/C2CC2)[C@H](Cc2ccccc2)OC(=O)[C@@H]1Cc1ccccc1,0.663,-0.651 (inactive),0.241 (inactive),0.79 (inactive),0.613,-0.714 (inactive),-0.102,0.792,0.0922,-0.118
COCCOC(=O)N1C(=O)[C@@]2(c3ccccc31)[C@H](C(=O)N1CCCCCCC1)[C@H]1C(=O)O[C@H](c3ccccc3)[C@H](c3ccccc3)N1[C@@H]2c1ccc(OCCO)cc1,1.54,1.9 (inactive),1.62 (inactive),4.28 (inactive),4.99,-0.348 (inactive),1.98,2.22,1,1.38
C=CCOC(=O)[C@H]1[C@@H]2C(=O)O[C@@H](c3ccccc3)[C@@H](c3ccccc3)N2[C@@H](c2ccc(OCCOC(=O)[C@@H]3C[C@@H]4C(=O)N5CCC[C@H]5C(=O)N4[C@@H]3c3cccc(OCCO)c3)cc2)[C@]12C(=O)Nc1ccc(I)cc12,1.56,0.151 (inactive),1.04 (inactive),2.23 (inactive),2.09,-0.443 (inactive),-0.117,1.86,1.08,0.0032
COC(=O)[C@@]1(Cc2ccc(OC)cc2)[C@H]2c3cc(C(=O)N4CCCC4)n(CCSCCO)c3C[C@H]2CN1C(=O)c1ccccc1,0.416,0.786 (inactive),1.72 (inactive),1.25 (inactive),3.38,-0.647 (inactive),0.172,-0.492,0.671,0.157
COC(=O)C[C@H]1O[C@@H](CCc2ccccc2)[C@@H](C)[C@@H]1[Si](C)(C)c1ccc(OC)cc1,-0.604,0.425 (inactive),-0.412 (inactive),0.797 (inactive),-0.722,-0.67 (inactive),-0.253,-0.263,-0.311,-0.206
CC=CC(O)C1C=CC2C(=O)N(C)C(=O)C2N1N(c1ccccc1)c1ccccc1 (stereo not given),0.344,0.586 (inactive),1.91 (inactive),1.29 (inactive),-0.472,-0.357 (inactive),0.0973,-0.0867,0.0161,0.248
O=C1NC(=O)C2C1C=CC(C(O)C1CC=CCC1)N2Nc1ccccn1 (stereo not given),0.241,1.13 (inactive),0.869 (inactive),0.728 (inactive),0.861,-0.813 (inactive),0.113,-0.0801,0.328,0.26
O=C1O[C@H](c2ccccc2)[C@H](c2ccccc2)N2[C@H]1[C@@H](C(=O)N1CCN(c3ncccn3)CC1)[C@]1(C(=O)Nc3ccc(C#CC4=CCCCC4)cc31)[C@H]2c1ccccc1OCCO,1.53,1.08 (inactive),0.759 (inactive),3.51 (inactive),2.65,0.071 (inactive),0.276,0.922,1.07,-0.0493
CC(C)N1CC=CC23O[C@@H]4C=CCOC(=O)[C@@H]4[C@H]2C(=O)N(CCCCCO)[C@@H]3C1=O (stereo not given in full),0.637,-1.04 (inactive),-0.288 (inactive),-2.25 (inactive),2.64,3.13 (inactive),-0.137,-0.325,-0.107,-0.111
COCCOC(=O)N1C(=O)[C@@]2(c3cc(C#Cc4ccc(OC)cc4)ccc31)[C@H](c1ccc(O)cc1)N1[C@H](c3ccccc3)[C@H](c3ccccc3)OC(=O)[C@H]1[C@@H]2C(=O)Nc1nc2ccccc2s1,1.56,0.15 (inactive),0.0615 (inactive),0.684 (inactive),2.06,-0.944 (inactive),-0.0376,1.09,1.08,-0.0103
CC(C)[C@@H](C(=O)O)n1cc(C2(O)CCCCC2)nn1,0.629,-0.791 (inactive),0.462 (inactive),-1.12 (inactive),1.02,0.616 (inactive),-0.132,0.731,1.05,-0.02
CCCC[C@@H]1C[C@H]1[C@@H](NC(=O)c1cccnc1)c1ccc(Cl)cc1,-2.81,-25 (active),-15.4 (active),0.887 (inactive),0.208,-3.26 (inactive),-0.165,-2.93,-2.46,-0.428
COCC(=C=CC[C@H](O)c1ccccc1OCCO)CCO,0.43,-0.594 (inactive),-0.5 (inactive),-0.127 (inactive),1.8,0.309 (inactive),0.0041,0.698,0.318,-0.1
COc1ccc(CCNC(=O)[C@@]2(C)c3ccccc3C(=O)N(c3ccc(C)cn3)[C@H]2c2ccc(CO)cc2)cc1,-0.0351,-1.39 (inactive),-0.739 (inactive),-1.17 (inactive),-0.04,-0.121 (inactive),0.0851,-0.704,-0.736,-0.247
CO[C@H]1O[C@H](CO)[C@@H](OC(=O)Nc2ccccc2)[C@@H]2OC(=O)[C@@H](Cc3ccc4ccccc4c3)C/C=C/C[C@H](Cc3ccc4ccccc4c3)C(=O)O[C@@H]12,1.47,-1.38 (inactive),-1.57 (inactive),1.55 (inactive),2.35,2.64 (inactive),-0.0403,0.369,0.977,-0.0449
CC(C)CCC[C@@H](C)[C@H]1CC[C@@]2(C)C3=C(CC[C@]12C)[C@@]1(C)CC[C@H](OC(=O)c2ccc(C(F)(F)F)nc2)C(C)(C)C1CC3 (stereo not given in full),-0.431,-1.64 (inactive),-0.769 (inactive),-0.455 (inactive),0.282,3.05 (inactive),-0.233,0.52,0.483,-0.1
O=C(O)C1N=C(c2ccc(OCCCO)cc2)N(c2ccccc2)O1 (stereo not given),1.49,-0.371 (inactive),0.651 (inactive),-0.377 (inactive),2.03,0.281 (inactive),0.0399,0.306,0.12,-0.0828
CCOC(=O)C[C@H]1[C@H](OC(=O)c2ccc(C(=O)c3ccccc3)cc2)[C@@H](NC(=O)c2ccccc2)c2cc(OCCCO)ccc2N1C(=O)c1ccccc1,0.844,-0.178 (inactive),0.801 (inactive),-0.536 (inactive),1.72,-0.448 (inactive),-0.0154,0.508,1.01,0.121
C=C(C)[C@@H]1CC=C(C(O)C2C=CC3C(=O)NC(=O)C3N2Nc2ccc(Cl)cc2Cl)CC1 (stereo not given in full),0.794,-9.03 (active),-5.22 (inactive),3.45 (inactive),2.91,-2.91 (inactive),0.325,-0.821,1.06,0.0044
CN1C(=O)C2C=CC(C(O)c3c(F)cccc3Cl)N(NC(=O)OC(C)(C)C)C2C1=O (stereo not given),1.3,-0.143 (inactive),0.415 (inactive),0.635 (inactive),3.45,-0.597 (inactive),0.18,-0.388,0.686,0.0675
C[N+](C)(C)CCCC[C@@H]1NC(=O)[C@@H]2C[C@H](C(=O)NCCCCCCNC(=O)CS)[C@H](c3ccc(O)cc3)N2C1=O,0.567,0.562 (inactive),-0.0042 (inactive),0.525 (inactive),0.479,-0.0327 (inactive),-0.115,-0.533,-0.627,-0.225
COC(=O)[C@@]1(CCC(=O)OC(C)(C)C)N=C(c2ccc(OCCCO)cc2)O[C@H]1c1ccccc1,0.899,-0.144 (inactive),-2.78 (inactive),3.15 (inactive),1.29,-2.76 (inactive),0.0478,-0.105,0.194,-0.125
COC(=O)[C@]1(CCC(=O)OC(C)(C)C)N=C(c2ccc(OCCCO)cc2)O[C@@H]1c1ccccc1,1.14,-0.401 (inactive),-1.72 (inactive),1.97 (inactive),1.4,2.85 (inactive),0.289,-0.499,0.0628,-0.0689
COc1ccc(NC(=O)O[C@H]2[C@H](OC(=O)c3cc4ccccc4[nH]3)[C@@H](OC(=O)c3cc4ccccc4[nH]3)[C@@H](OC)O[C@@H]2CO)cc1,0.496,-1.68 (inactive),-0.519 (inactive),0.611 (inactive),1.54,0.593 (inactive),-0.007,0.21,0.475,-0.0409
COc1ccc(C#Cc2ccc3c(c2)[C@]2(C(=O)N3)[C@H](c3ccc(O)cc3)N3[C@H](c4ccccc4)[C@H](c4ccccc4)OC(=O)[C@H]3[C@@H]2C(=O)N2CCc3cc(OC)c(OC)cc3C2)cc1,1.54,1.74 (inactive),0.921 (inactive),1.93 (inactive),3.04,-0.0389 (inactive),-0.189,1.68,1.07,-0.0381
C=CCC(OC(C)=O)[C@@H]1[C@@H](N(Cc2ccc(-c3cccc(C(F)(F)F)c3)o2)C(=O)Cc2ccc(OC)cc2)c2cc(OCCCO)ccc2N1C(=O)c1ccc2ccccc2c1 (stereo not given in full),-0.485,0.514 (inactive),0.428 (inactive),-0.645 (inactive),0.589,0.315 (inactive),0.0079,0.397,0.035,-0.127
CN1CCC(CCCO)=CC1c1cccs1 (stereo not given),-0.0029,-1.69 (inactive),-0.327 (inactive),-0.489 (inactive),-0.93,0.345 (inactive),-0.166,0.0615,0.0121,-0.108
